Assay results reported in PubChem BioAssay (NCATS).
Results filed as inconclusive are left out. Activity calls are given as the source filed them. The call rests on the fitted dose curve; in most records, active means well fitted inhibition curve with a large enough effect; inconclusive means small, poorly fitted or top-dose-only effect; inactive means flat fitted curve, though single readings scatter.

Columns and labels:
P93_24 = experiment: qHTS profiling for inhibitors of Plasmodium falciparum proliferation (AID 504749); further: potency means the concentration at half of the fitted maximal effect; details: P. falciparum in erythrocytes, SYBR Green DNA, 72 h; series mostly up to 28.7 µM
In short: (§1)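 SYBR Green fluorescence (ex 485 nm, em 535 nm) reports parasite DNA after 72 h compound exposure of infected red cells at 0.3% parasitemia, 2.5% hematocrit; signal normalized to 0.29 uM artemisinin and vehicle wells.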

P94_40 = experiment: as above; details: P. falciparum in erythrocytes, SYBR Green DNA, 72 h; series mostly up to 28.7 µM
In short: as §1

PAD = experiment: as above; details: P. falciparum in erythrocytes, SYBR Green DNA, 72 h; series mostly up to 28.7 µM
In short: as §1

PC15 = experiment: as above; details: P. falciparum in erythrocytes, SYBR Green DNA, 72 h; series mostly up to 28.7 µM
In short: as §1

PC26 = experiment: as above; details: P. falciparum in erythrocytes, SYBR Green DNA, 72 h; series mostly up to 28.7 µM
In short: as §1

PC49 = experiment: as above; details: P. falciparum in erythrocytes, SYBR Green DNA, 72 h; series mostly up to 28.7 µM
In short: as §1

SC27B = experiment: as above; details: P. falciparum in erythrocytes, SYBR Green DNA, 72 h; series mostly up to 28.7 µM
In short: as §1

TAB109 = experiment: as above; details: P. falciparum in erythrocytes, SYBR Green DNA, 72 h; series mostly up to 28.7 µM
In short: as §1

TAB113 = experiment: as above; details: P. falciparum in erythrocytes, SYBR Green DNA, 72 h; series mostly up to 28.7 µM
In short: as §1

TAB165 = experiment: as above; details: P. falciparum in erythrocytes, SYBR Green DNA, 72 h; series mostly up to 28.7 µM
In short: as §1

W2 = experiment: as above; details: P. falciparum in erythrocytes, SYBR Green DNA, 72 h; series mostly up to 28.7 µM
In short: as §1

CRL-7250 = normal cell line; experiment: Cytotoxic Profiling of Annotated Libraries Using Quantitative High-Throughput Screening (AID 1296008); details: Five cell lines viability, CellTiter-Glo ATP luminescence, 48-72 h; active compounds read low; on max response: on the % scale 0 is the no-effect control and ±100 the full control effect
In short: (§2)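 Cells exposed to compounds for 48 or 72 hr at 37 degrees Celsius. Viability read as ATP-coupled luminescence with CellTiter-Glo after 10 min at room temperature.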

HEK293 = experiment: as above; details: Five cell lines viability, CellTiter-Glo ATP luminescence, 48-72 h; active compounds read low
In short: as §2

HaCat [1] = experiment: as above; details: Five cell lines viability, CellTiter-Glo ATP luminescence, 48-72 h; active compounds read low
In short: as §2

KB-3-1 = experiment: as above; details: Five cell lines viability, CellTiter-Glo ATP luminescence, 48-72 h, active compounds read low
In short: as §2

NIH3T3 = experiment: as above; details: Five cell lines viability, CellTiter-Glo ATP luminescence, 48-72 h; active compounds read low
In short: as §2

HACAT [2] = experiment: qHTS assay to identify novel small-molecules to repurpose for Merkel cell carcinoma treatment (AID 1296009); details: MCC and control cell lines, CellTiter-Glo viability, 72 h; at 44.8 µM (top of the series) unless noted; on activity change, negative = cytotoxicity: on the % scale 0 is the no-effect control and ±100 the full control effect
In short: (§3)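 CellTiter-Glo luminescence after 72 hr compound exposure at 37 degree celsius gave cell viability. Libraries NPC and MIPE were run as 8- and 11-point dose responses; RLUs normalized to DMSO (negative) and no-cell (cytotoxicity) controls.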

MCC-13 = experiment: as above; details: MCC and control cell lines, CellTiter-Glo viability, 72 h; series mostly up to 46 µM
In short: as §3

MCC-26 = experiment: as above; details: MCC and control cell lines, CellTiter-Glo viability, 72 h; series mostly up to 46 µM
In short: as §3

HEK293T = experiment: as above; details: MCC and control cell lines, CellTiter-Glo viability, 72 h; at 44.8 µM (top of the series) unless noted
In short: as §3
Further: nearly all actives have a fitted effect of over 60% in size.

CCS(=O)(=O)CCn1c([N+](=O)[O-])cnc1C
inactive: Potency (P93_24) | Potency (P94_40) | Potency (PAD) | Potency (PC15) | Potency (PC26) | Potency (PC49) | Potency (SC27B) | Potency (TAB109) | Potency (TAB113) | Potency (TAB165) | Potency (W2) | outcome (CRL-7250) | max response (HEK293) 1.79% | outcome (HaCat [1]) | max response (KB-3-1) -0.735% | max response (NIH3T3) -2.73% | outcome (HACAT [2]) | outcome (MCC-13) | outcome (MCC-26)

O=C(O)c1ccc[n+]([O-])c1
inactive: Potency (P93_24) | Potency (P94_40) | Potency (PAD) | Potency (PC15) | Potency (PC26) | Potency (PC49) | Potency (SC27B) | Potency (TAB109) | Potency (TAB113) | Potency (TAB165) | Potency (W2) | outcome (CRL-7250) | max response (HEK293) -0.144% | outcome (HaCat [1]) | max response (KB-3-1) -1.65% | outcome (NIH3T3) | outcome (HACAT [2]) | outcome (MCC-13) | outcome (MCC-26)

NC(N)=NCCN1CCCCCCC1
inactive: Potency (P93_24) | Potency (P94_40) | Potency (PAD) | Potency (PC15) | Potency (PC26) | Potency (PC49) | Potency (SC27B) | Potency (TAB109) | Potency (TAB113) | Potency (TAB165) | Potency (W2) | max response (CRL-7250) -19.7% | max response (HEK293) 0.733% | outcome (HaCat [1]) | max response (KB-3-1) 18.1% | max response (NIH3T3) 4.36% | outcome (HACAT [2]) inactive [at 0.588 µM] | activity change, negative = cytotoxicity (MCC-13) 12.6% [at 0.597 µM] | activity change, negative = cytotoxicity (MCC-26) 12.5% [at 0.597 µM]

CC(=O)NS(=O)(=O)c1ccc(N)cc1
inactive: Potency (P94_40) | Potency (PAD) | Potency (PC15) | Potency (PC26) | Potency (PC49) | Potency (SC27B) | Potency (TAB109) | Potency (TAB113) | Potency (TAB165) | Potency (W2) | max response (CRL-7250) -3.19% | max response (HEK293) -5.52% | outcome (HaCat [1]) | max response (KB-3-1) 3.12% | max response (NIH3T3) -1.48% | outcome (HACAT [2]) | outcome (MCC-13) | outcome (MCC-26)

CCCCCC(N)=O
inactive: Potency (P93_24) | Potency (P94_40) | Potency (PAD) | Potency (PC15) | Potency (PC26) | Potency (PC49) | Potency (SC27B) | Potency (TAB109) | Potency (TAB113) | Potency (TAB165) | Potency (W2) | outcome (CRL-7250) | max response (HEK293) -2.09% | outcome (HaCat [1]) | max response (KB-3-1) -2.56% | outcome (NIH3T3) | outcome (HACAT [2]) | outcome (MCC-13) | outcome (MCC-26)

CC[N+](C)(CC)CCOC(=O)C1c2ccccc2Oc2ccccc21
inactive: Potency (P93_24) | Potency (P94_40) | Potency (PAD) | Potency (PC15) | Potency (PC26) | Potency (PC49) | Potency (SC27B) | Potency (TAB109) | Potency (TAB113) | Potency (W2) | outcome (CRL-7250) | max response (HEK293) -9.27% | outcome (HaCat [1]) | max response (KB-3-1) 56.3% | max response (NIH3T3) 2.85% | outcome (HACAT [2]) | outcome (MCC-13) | outcome (MCC-26)

CC(=O)SC[C@@H](Cc1ccccc1)C(=O)NCC(=O)OCc1ccccc1
inactive: Potency (P93_24) | Potency (P94_40) | Potency (PAD) | Potency (PC15) | Potency (PC26) | Potency (PC49) | Potency (SC27B) | Potency (TAB109) | Potency (TAB113) | Potency (TAB165) | Potency (W2) | outcome (CRL-7250) | max response (HEK293) -5.72% | outcome (HaCat [1]) | max response (KB-3-1) 6.03% | max response (NIH3T3) -11.9% | outcome (HACAT [2]) | outcome (MCC-13)

O=C1c2ccccc2C(=O)C1c1ccc(Br)cc1
active: Potency (P94_40) 10 µM | Potency (TAB113) 8.91 µM | Potency (W2) 4.78 µM
inactive: Potency (PC15) | Potency (PC49) | Potency (SC27B) | max response (CRL-7250) -1.25% | max response (HEK293) -0.633% | outcome (HaCat [1]) | max response (KB-3-1) -16.6% | max response (NIH3T3) -1.29% | outcome (HACAT [2]) | outcome (MCC-13) | outcome (MCC-26)

CC(=O)Nc1cccc(O)c1
inactive: Potency (P93_24) | Potency (P94_40) | Potency (PAD) | Potency (PC15) | Potency (PC26) | Potency (PC49) | Potency (SC27B) | Potency (TAB109) | Potency (TAB113) | Potency (TAB165) | Potency (W2) | max response (CRL-7250) -4.66% | max response (HEK293) 4.09% | outcome (HaCat [1]) | max response (KB-3-1) 0.376% | max response (NIH3T3) 0.534% | outcome (HACAT [2]) | outcome (MCC-13)

C=CCN1C[C@H](C(=O)N(CCCN(C)C)C(=O)NCC)C[C@@H]2c3cccc4[nH]cc(c34)C[C@H]21
inactive: outcome (CRL-7250) | max response (HEK293) 1.65% | max response (HaCat [1]) -1.25% | max response (KB-3-1) 6.36% | outcome (NIH3T3) | outcome (MCC-13)

C[N+](C)(C)CC(O)CC(=O)[O-] (stereo unspecified)
inactive: max response (CRL-7250) -9.06% | max response (HEK293) -5.18% | max response (HaCat [1]) 4.86% | max response (KB-3-1) -5.76% | outcome (NIH3T3) | outcome (MCC-13) | outcome (MCC-26)

CC(C)C[C@@H](N)C(=O)O
inactive: Potency (P93_24) | Potency (P94_40) | Potency (PAD) | Potency (PC15) | Potency (PC26) | Potency (PC49) | Potency (SC27B) | Potency (TAB109) | Potency (TAB113) | Potency (TAB165) | Potency (W2) | max response (CRL-7250) -5.17% | outcome (HEK293) | max response (HaCat [1]) 4.82% | max response (KB-3-1) 12.7% | max response (NIH3T3) 4.91% | outcome (HEK293T) inactive [at 17.4 µM] | outcome (MCC-13) | outcome (MCC-26)

COc1cc(O)cc(O)c1
inactive: Potency (P93_24) | Potency (P94_40) | Potency (PAD) | Potency (PC15) | Potency (PC26) | Potency (PC49) | Potency (SC27B) | Potency (TAB109) | Potency (TAB113) | Potency (TAB165) | outcome (CRL-7250) | outcome (HEK293) | max response (HaCat [1]) -8.13% | max response (KB-3-1) -4.6% | max response (NIH3T3) -7.04% | outcome (HEK293T) | outcome (MCC-13) | outcome (MCC-26)

O=C(O)[C@@H]1[C@H]2C[C@H]3c4[nH]c5ccccc5c4CCN3C[C@@H]2CC[C@@H]1O
inactive: max response (CRL-7250) -7.72% | max response (HEK293) -7.97% | max response (HaCat [1]) 4.24% | max response (KB-3-1) 7.03% | outcome (NIH3T3) | outcome (MCC-13) | outcome (MCC-26)

CC(=O)N1C[C@H](O)C[C@H]1C(=O)O
inactive: outcome (CRL-7250) | max response (HEK293) 1.84% | max response (HaCat [1]) 4.9% | max response (KB-3-1) 8.51% | outcome (NIH3T3) | outcome (MCC-13) | outcome (MCC-26)
